Results on 84 compounds are retold here after PubChem BioAssay AID1851 (National Center for Advancing Translational Sciences (NCATS), 2009).

“And” between values parts separate entries of the source, which are not always exact repeats. Equal entries are not always repeated. About 5,800 (36%) of roughly 16,000 compounds were called active. Not shown: some 23% with an inconclusive outcome. Calls come from the whole dose curve; as a rule, active = well fitted curve in the direction sought with a large enough effect; inconclusive = small, poorly fitted or top-dose-only effect, or effect the other way; inactive = no such curve, though single readings can be large or run the other way. This is one part of the list.
% is set by controls: 0 for no effect and ±100 for the full control effect.

For this assay, the target named is Cytochrome P450 2C19 (Homo sapiens) (UniProt P33261). The experiment in a line: Cytochrome panel assay with activity outcomes. The settings on record: recombinant CYP, pro-luciferin dealkylation, luminescence, p450-cyp2c19; series mostly up to 57.1 µM; activity, negative = inhibition: at the top concentration.
Sequence of Cytochrome P450 2C19 (Homo sapiens) (P33261 whole entry, looked up): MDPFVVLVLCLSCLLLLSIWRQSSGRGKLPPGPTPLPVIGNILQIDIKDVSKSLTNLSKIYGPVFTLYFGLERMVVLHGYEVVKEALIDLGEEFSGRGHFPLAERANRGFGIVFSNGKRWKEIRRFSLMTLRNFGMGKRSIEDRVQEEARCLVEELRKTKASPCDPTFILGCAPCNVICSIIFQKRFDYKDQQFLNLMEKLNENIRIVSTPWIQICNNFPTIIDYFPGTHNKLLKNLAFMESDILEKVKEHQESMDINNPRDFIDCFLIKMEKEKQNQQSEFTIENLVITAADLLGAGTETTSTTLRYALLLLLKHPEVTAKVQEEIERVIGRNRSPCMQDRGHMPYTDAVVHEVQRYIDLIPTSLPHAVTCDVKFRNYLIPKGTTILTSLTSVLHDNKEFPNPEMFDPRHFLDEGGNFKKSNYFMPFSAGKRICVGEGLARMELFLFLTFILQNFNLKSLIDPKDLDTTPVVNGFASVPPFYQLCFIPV
For `O[C@H](CCCN1CCN(c2ncc(F)cn2)CC1)c1ccc(F)cc1`, the “activity, negative = inhibition” value was -16.9% (inactive).
The same measure, in the same setting: for `OC[C@@H]1NC[C@@H](O)[C@H]1O` the value was 22.6% (inactive).
Still for that read-out and setting: for `C/C(CCN1CCCc2nc(C)c(C)cc21)=N\OC[C@@H](C)[C@H](OCc1ccccc1)C(C)C` the value was -29.2% [at 11.4 µM] (inactive); for `CCN1CCN(c2nn3c(=O)c4ccccc4nc3c3ccccc23)CC1`, -58.2% (inactive).
Still for that read-out and setting: for `COc1cc(NC(=O)c2c(F)cccc2F)nc(OC)n1` the value was -15.5% (inactive).
A word on the AC50: it is the midpoint of the concentration-response curve, whichever way the signal moves. As to `NC(N)=N/N=C\c1ccc(O)c(C(=O)O)c1`, the “activity, negative = inhibition” value was 16.2% [at 11.4 µM] (inactive).
With `Cc1ccc(OCC(=O)Nn2cnc3ccccc32)cc1`, the AC50 was 20 µM (active).
Turning to `COc1ccc(C2=NC(C(F)(F)F)(C(F)(F)F)c3c(n(C)c(=O)n(C)c3=O)N2)cc1`, the “activity, negative = inhibition” value is 41.7% (inactive).
Same read-out and setting: for `O=C1Nc2ccccc2C1=Nc1cccc2ncccc12` the value was 27.9% [at 11.4 µM] (inactive).
`Cc1cc(NC(=O)CCN2C(=O)C3C4CCC(C4)C3C2=O)c(C)cc1Br` (centres undefined): the AC50 is 11.2 µM (active).
`O=C(CSc1nc2ccccc2s1)N1c2ccccc2Sc2ccc(C(F)(F)F)cc21`: the AC50 is 4.47 µM (active).
Still for that read-out and setting: for `O=C(Nc1cccn(Cc2ccc(F)cc2)c1=O)NC1CCCCC1` the value was 10 µM (active).
For `CC(C)NC(=O)N1CCCC2(CCN(C(=O)c3cccn3C)CC2)C1`, the “activity, negative = inhibition” value was -5.61% (inactive).
The same measure, in the same setting: for `CN1CCN(c2ccnc(-c3ccoc3)n2)CC1` the value was -64.3% (inactive).
`O=C(c1cnccn1)N1CCC2(CC1)CCN(C(c1ccccc1)c1ccccc1)CC2`: the “activity, negative = inhibition” value is -17.6% (inactive).
For the compound `N=C(c1ccc2ccccc2c1)c1ccccc1Cc1ccccc1`, the AC50 was 3.98 µM (active).
As to `COc1ccc2[nH]cc(CCNc3ncnc4ccc(-c5ccc(C(=O)N(C)C)cc5)cc34)c2c1`, the AC50 is 7.94 µM (active).
In the case of `C#CCCCO/N=C1/C[C@@H](O)[C@@H](O)[C@@H]2[C@@H]3C(=O)N(CC)C(=O)[C@H]3CC[C@@H]12`, the activity, negative = inhibition is -28.6% [at 11.4 µM] (inactive).
Still for that read-out and setting: the figure for `CCN1C(=O)[C@H]2[C@H]3[C@H](O)[C@H](O)C/C(=N/O[C@@H](C)c4cn([C@H](CO)Cc5ccccc5)nn4)[C@@H]3CC[C@@H]2C1=O` is 4.85% [at 11.4 µM] (inactive) and 16% [at 11.4 µM] (inactive).
In the case of `COc1ccc2cc3cc(C(=O)Nc4ccc5c(c4)OCO5)oc3nc2c1`, the AC50 is 7.08 µM (active).
Regarding `O=C1C(Cc2ccccc2)SC(=Nc2ccccc2)N1c1ccccc1` (centres undefined), the AC50 was 3.16 µM (active).
`C[C@@H]1C[C@@H]2[C@H]3CCC4=CC(=O)C=C[C@]4(C)[C@]3(Cl)[C@@H](O)C[C@@]2(C)[C@@]1(O)C(=O)CO`: the AC50 result was “inactive”.
Consider `N=C(N)SCCc1ccc(OCc2ccc([N+](=O)[O-])cc2)cc1`, for which the “activity, negative = inhibition” value was -11.6% (inactive).
For `O=C(COC(=O)c1cccnc1)c1ccc(Cl)c(Cl)c1`, the AC50 was 2.24 µM (active).
For the compound `Nc1nc(Br)c2c(F)cccc2c1-c1ccc(Cl)cc1`, the half-maximal activity concentration (AC50) is 1.26 µM (active).
Turning to `FC(F)Sc1ccc(N=C2NN=C(c3ccc4c(c3)OCCO4)CS2)cc1`, the AC50 is 2.24 µM (active).
Still for that read-out and setting: for `COc1cc(O)oc1C=Nc1ccc(C(F)(F)F)cc1` the value was 7.08 µM (active).
Turning to `COc1ccc(Oc2ncc3ncc(=O)n(C[C@H]4CCCO4)c3n2)cc1`, the “activity, negative = inhibition” value is -37% (inactive).
As for `CN(C)c1ncc2nc(-c3ccc(Cl)cc3)c(=O)n(C[C@H]3CCCO3)c2n1`, the “activity, negative = inhibition” value was 6.36% (inactive).
Still for that read-out and setting: for `CC(=O)Nc1ccc(NCN2C(=O)C3C4CCC(C4)C3C2=O)cc1` (centres undefined) the value was -17.9% (inactive).
On to `COc1ccccc1CNC(=O)C/C(C)=N/NC(=O)Cc1ccccc1`, for which the “activity, negative = inhibition” value was -3.74% (inactive).
Turning to `CN(C)CCCN1c2ccccc2C(C)(C)c2ccccc21`, the activity, negative = inhibition was 1.8% [at 11.4 µM] (inactive).
Regarding `CN(C)Cc1ccccc1-c1nccc(Nc2ccc(F)cc2)n1`, the “activity, negative = inhibition” value is 28.1% (inactive).
As to `COC(=O)[C@@H]1O[C@@H](SCCN)[C@@H](O)[C@H](O)[C@H]1O`, the activity, negative = inhibition is 31.9% [at 11.4 µM] (inactive).
Turning to `O=C(Nc1ccc(S(=O)(=O)N2CCCC2)cc1)c1ccc(CN2CCOCC2)cc1`, the “activity, negative = inhibition” value was -61.3% (inactive).
On to `Nc1c(S(=O)(=O)c2ccccc2)c2nc3ccccc3nc2n1Cc1ccco1`, for which the AC50 was 7.08 µM (active).
Same read-out and setting: the figure for `O=S(=O)(C=C(c1ccccc1)c1ccccc1)c1ccccc1` is 2.82 µM (active).
For `C=C[C@]1(C)C[C@H](OC(=O)CO)[C@]2(C)C3C(=O)CC[C@]3(CC[C@H]2C)[C@H](C)[C@H]1O` (some centres undefined), the “activity, negative = inhibition” value was -15.4% [at 11.4 µM] (inactive).
Take `CC(=O)N[C@@H]1CONC1=O`: the activity, negative = inhibition was 21.6% [at 11.4 µM] (inactive).
For `Cc1nc(NCc2ccco2)c2c3c(sc2n1)CCC3`, the AC50 is 10 µM (active).
Take `O=[N+]([O-])c1ccc(Cl)c(/C=N/N2CCN(Cc3ccccc3Cl)CC2)c1`: the AC50 is 3.98 µM (active).
As to `O=C(CN1CCN(c2ccc(Cl)cc2)CC1)Nc1cccc(F)c1`, the concentration at half-maximal activity (AC50) was 5.01 µM (active).
On the same count and under the same terms, the entry for `O=C(c1cc(C(F)(F)F)cc(C(F)(F)F)c1)N1CCC2(CCN(Cc3ccccc3)CC2)CC1` is “inactive”; for `COc1cc(-c2nnc(SCC(=O)Nc3ccc4c(c3)OCCO4)o2)cc(OC)c1OC` it is 11.2 µM (active).
Regarding `Cn1c(C[C@@H](O)c2nc3ccccc3n2C)nc2ccccc21`, the activity, negative = inhibition was -23.7% [at 11.4 µM] (inactive).
As to `Cc1ccc(/C=C2\Sc3ccccc3C2=O)s1`, the AC50 was 1.26 µM (active).
Still for that read-out and setting: for `CCOc1ccc(-n2c(SCC(=O)Nc3ccc4c(c3)OCCO4)nc3c(c2=O)SCC3)cc1` the value was 2.82 µM (active).
In the case of `Nc1ccc(S(=O)(=O)Nc2ccccn2)cc1`, the activity, negative = inhibition is 35.2% [at 25.6 µM] (inactive).
Still for that read-out and setting: for `COC(=O)[C@H](CCSC)NC(=O)C/C=C\[C@@H](C)CO` the value was 35.2% [at 11.4 µM] (inactive).
Same read-out and setting: for `C[C@@H]1/C=C\CC(=O)OC[C@H]2O[C@@H](C=C[C@@H]2O)[C@H](C)/C=C\CC(=O)OC1` the value was -20.4% [at 11.4 µM] (inactive).
Same read-out and setting: for `Cc1cccc(Nc2cc(Cl)nc(SCC(=O)O)n2)c1C` the value was -19.1% (inactive).
As to `CC(C)=CCC/C(C)=C/CO/N=C1/C[C@@H](O)[C@@H](O)[C@@H]2[C@@H]3C(=O)N(C(C)(C)C)C(=O)[C@H]3CC[C@@H]12`, the activity, negative = inhibition was -29.1% [at 11.4 µM] (inactive).
`O=C(Nc1nccs1)C1Cc2ccccc2CN1S(=O)(=O)c1ccc(F)cc1` (centres undefined): the AC50 was 0.891 µM (active).
On the same count and under the same terms, for `CCCC/C=C/C(NC(=O)Oc1cccc(C(F)(F)F)c1)c1ccccc1` (centres undefined) the value was 3.16 µM (active).
With `CC(C)c1ccc(N=c2c([N+](=O)[O-])nn(-c3ccc4c(c3)OCCO4)n2O)cc1`, the AC50 was 11.2 µM (active).
The same measure, in the same setting: for `Cc1ccc(Sc2c([N+](=O)[O-])ncn2C)cc1` the value was 25.1 µM (active).
Turning to `CO[C@H]1COC(=O)[C@H](C)NC(=O)C/C=C\[C@@H](C)[C@@H](NS(=O)(=O)c2ccc(C)cc2)COC(=O)C/C=C\[C@@H]1C`, the activity, negative = inhibition is 24.1% [at 11.4 µM] (inactive).
For the compound `CO[C@H]1COC(=O)[C@@H](C)COC(=O)[C@@H](COCc2ccccc2)NC(=O)C/C=C\[C@H]1C`, the activity, negative = inhibition is 37.5% [at 11.4 µM] (inactive).
The same measure, in the same setting: for `Clc1ccc2c(c1)C=Nc1c(NCc3ccccc3)ncnc1O2` the value was -48.4% (inactive); for `CC(=O)Nc1ccc(S(=O)(=O)NC(CC(=O)NCCCN2CCOCC2)C(C)C)cc1` (centres undefined), -6.43% (inactive).
For `Oc1ccc([C@@H]2CNCCc3c2cc(O)c(O)c3Cl)cc1`, the “activity, negative = inhibition” value was 14.3% (inactive).
Regarding `Cc1ccc(C)c(S(=O)(=O)NCc2ccc(C(=O)N3CCC(Cc4ccccc4)CC3)cc2)c1`, the AC50 is 4.47 µM (active).
On to `CN(C)CCCN1c2ccc3ccccc3c2Sc2cccc(Cl)c21`, for which the AC50 was 5.01 µM (active).
On the same count and under the same terms, for `COC(=O)c1[nH]c2ccc(Br)cc2c1NC(=O)CN1CCCc2ccccc21` the value was 7.94 µM (active).
On to `CC(C)NC(=O)N1CC2(CCN(C(=O)c3ccco3)CC2)C1`, for which the “activity, negative = inhibition” value is -2.81% (inactive).
The same measure, in the same setting: for `CCCCCCCCCCCC1=C(O)C(=O)C=C(O)C1=O` the value was -15.3% (inactive); for `c1cncc(-c2cncnc2NCc2cccs2)c1`, -41.8% (inactive).
Turning to `CC(C)CC(C(=O)NCC1CCCO1)N(C(=O)Cn1nnc(-c2ccc(F)cc2)n1)c1ccccc1F` (centres undefined), the AC50 is 25.1 µM (active).
In the case of `COc1ccc(C(=O)c2c[nH]c(C(=O)NCc3cccs3)c2)cc1`, the “activity, negative = inhibition” value is -28.9% (inactive).
In the case of `N#CC1=C(N)OC2=C(C(=O)CCC2)C12CCC1(CC2)OCCO1`, the “activity, negative = inhibition” value is -60.8% (inactive).
Still for that read-out and setting: for `COCC(=O)O[C@]1(CCN(C)CCCc2nc3ccccc3[nH]2)CCc2cc(F)ccc2[C@@H]1C(C)C` the value was -8.93% (inactive).
Turning to `O=C(NCCC[N+]1=CC=N[C@H]1c1ccccc1)N1CCCc2nc(-c3ccc(Br)cc3)ccc21`, the “activity, negative = inhibition” value was -32% [at 11.4 µM] (inactive).
As for `O=C(O)Cn1c(-c2ccccc2)nc2ccccc21`, the “activity, negative = inhibition” value was -3.11% (inactive).
Same read-out and setting: the figure for `O=C(O)CC/C=C\C[C@@H]1CO[C@H](c2ccccc2Cl)O[C@@H]1c1ccccc1O` is -44.4% (inactive); for `COc1ccc(NC(=O)N2CCC3(CC2)CCN(C(=O)c2cccn2C)CC3)cc1` it is 9.41% (inactive).
Regarding `N/C(=N\OC(=O)Cc1ccc(Cl)cc1)c1cccnc1`, the AC50 is 15.8 µM (active).
As to `COc1cccc(Cn2c(=O)c(CCc3ccccc3)nc3cnc(N4CCN(C)CC4)nc32)c1`, the AC50 was 7.94 µM (active).
Take `Nc1nc(SCc2ccc([N+](=O)[O-])cc2)c2ncn([C@@H]3O[C@@H](CO)[C@@H](O)[C@H]3O)c2n1`: the “activity, negative = inhibition” value was -25.4% (inactive).
For `COCCCNC(=O)/C=C/c1ccc(Cl)cc1`, the “activity, negative = inhibition” value was -22.8% (inactive).
Turning to `CN(c1ccccc1)c1nc(-n2ccnc2)nc(-n2ccnc2)n1`, the AC50 is 1.78 µM (active).
Take `Cc1ccc(COc2coc(CO)cc2=O)cc1`: the half-maximal activity concentration (AC50) was 14.1 µM (active).
Same read-out and setting: the figure for `COc1ccc(CC(=S)N2CCOCC2)cc1OC` is 10 µM (active).
Consider `Cn1c(=O)c2[nH]c(C3CCCC3)nc2n(C)c1=O`, for which the “activity, negative = inhibition” value is 36.3% (inactive).
With `CCn1c(CC(=O)Nc2ccc(C)cc2)nnc1SCC(=O)NCCc1ccccc1`, the AC50 was 22.4 µM (active).
